Screening results: PubChem, National Center for Advancing Translational Sciences (NCATS)
ERG-DNA inh – inhibitors of human ERG Ets domain-DNA interaction | P11308 | fluorescence polarization, His-ERG Ets domain / labelled DNA | Potency, µM (doses to about 76.9 µM), for inactives: at the top dose FP activity, negative = inhibition, actives largely listed as inhibitors | hit rate 0.028% among 370,000 | AID 624246; active = well fitted inhibition curve with a large enough effect in the polarisation, with a control signal flat; inconclusive = small, poorly fitted or top-dose-only effect, or effect the other way, or a change in a side signal; inactive = no such curve, though single readings can be large or run the other way; the % refers to the polarisation;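 also: polarization taken with two DNA probes labelled with fluorescein and Texas red; % of control where 0% means no effect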
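His-tagged ERG Ets domain (1 uM in the protein solution; 300mM KCl, 50mM Tris-HCl, 1mM EDTA, 1mM DTT, pH 7.5) received compound, then a probe mix of 5 nM fluorescein-DNA and 100nM Texas-615-DNA. Fluorescence polarization was read for both dyes.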
BRCA1 expr act – activators of BRCA1 expression; MCF7-BRCA1-FFLuc reporter, luminescence, 48 h; response scale: scaled: vehicle 0%, 10 µM genistein 100%; hit rate 1.1% among 380,000; Potency, µM (top dose mostly 46.1 µM), for the others: top-dose activation, most hits filed as activators; also: nearly all actives have a fitted effect of over 80% in size
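Compounds are tested at multiple concentrations on MCF7 BRCA1-luciferase reporter cells seeded at 2000 per well; after 48 h, a single luminescence end-point is taken and curves fitted to the normalized data.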
B2AR arrestin – recruits beta-arrestin to the human beta2-adrenergic receptor | hit rate 0.02% among 330,000 | beta-arrestin recruitment to beta2AR, cell-based reporter | Potency, µM (doses to about 46.1 µM), for inactives: at the top dose activation, usual class: activators;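 also: 0% = DMSO controls and full agonism = EC100 isoproterenol or metaproterenol; nearly all actives have a fitted effect of over 65% in size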
Target sequence (P07550 whole entry, looked up): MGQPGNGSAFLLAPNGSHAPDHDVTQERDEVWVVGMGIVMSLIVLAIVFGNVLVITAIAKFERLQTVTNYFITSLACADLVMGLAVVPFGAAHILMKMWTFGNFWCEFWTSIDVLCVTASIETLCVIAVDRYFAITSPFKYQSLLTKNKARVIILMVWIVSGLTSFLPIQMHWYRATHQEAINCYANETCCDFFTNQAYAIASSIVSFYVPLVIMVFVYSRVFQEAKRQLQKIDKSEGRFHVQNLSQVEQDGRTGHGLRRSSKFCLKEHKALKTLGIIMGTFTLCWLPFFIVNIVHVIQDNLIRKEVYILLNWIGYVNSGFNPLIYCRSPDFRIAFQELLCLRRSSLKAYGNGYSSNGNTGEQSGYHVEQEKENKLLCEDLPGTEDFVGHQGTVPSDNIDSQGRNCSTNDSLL
Mito fusion act – inhibitors of mitochondrial division or activators of mitochondrial fusion. S. cerevisiae fusion-defective mutant growth rescue, CellTiterGlo 48 h. Potency, µM (titrated, usually from 46.1 µM), without a hit: at the top dose growth rescue (activation), hits mostly activators. hit rate 0.23% among 320,000; also: % of control where 0% means no effect; nearly all actives have a fitted effect of over 45% in size
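Luminescent cell viability in 1536-well qHTS format served as the measure of rescued growth in ts fusion-mutant S. cerevisiae cultured on non-fermentable YPEG for 48 hours at 37C.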
* = called active by the depositor; ? = inconclusive; . = no result given; ! = not confirmed by another sample; [ ] = remark or other dose. Sampled rows, rich in hits. Any-hit rate of the full collection: about 1.2%. Unless noted, calls follow the shape of the dose curve; as a rule, active = well fitted curve in the direction sought with a large enough effect; inconclusive = small, poorly fitted or top-dose-only effect, or another doubt; inactive = no such curve, though single readings can be large; an effect the other way counts as inactive or inconclusive. Potency is read from the fitted curve at half-maximal effect.

SMILES | ERG-DNA inh | BRCA1 expr act | B2AR arrestin | Mito fusion act
CN1C(=O)C2C=CC1C1C(=O)N(c3ccccc3)C(=O)C21 (stereo not drawn) | -1.2% | 32.3% | -0.3% | 6.31µM*
CCc1ccc(NC(=O)c2ccccc2Br)cc1 | 0.3% | 3.16µM* | -0.4% | 14.4%
CC(=O)Nc1nc(COc2ccc3ccccc3c2)cs1 | -2.2% | 42.6%[1.84 µM] | -1.1% | 1.2%
CCCOc1ccc(C(=O)Nc2ccc3c(c2)OCO3)cc1 | 4.3% | 3.16µM* | -1.2% | -1.0%
O=C(NCc1ccco1)c1ccc2c(c1)N(Cc1cccc(Cl)c1)C(=O)c1ccccc1S2=O (stereo not drawn) | 6.5% | . | . | .
COc1ccc(C2=NOC(Cn3nc(C(=O)O)cc3-c3ccccc3)C2)cc1 (stereo not drawn) | 7.5% | 15.5% | -0.8% | -1.1%
CC1CCN(c2oc(-c3ccccc3Cl)nc2C#N)CC1 | -8.6% | 6.31µM* | 0.9% | 9.5%
COc1ccc(-c2coc3cc(OC)ccc3c2=O)cc1 | -9.7% | 2.82µM* | . | .
CN(C)c1ccc(/C=N\Nc2ccc([N+](=O)[O-])cc2[N+](=O)[O-])cc1Br | . | -21.1% | . | .
Cc1ccc(OCC(=O)N2CCc3ccccc3C2)c(Br)c1 | -0.8% | 12.6µM* | 0.0% | 17.9%
COCCN(Cc1cc2cc(C)cc(C)c2nc1Cl)C(=O)Nc1ccccc1 | -1.5% | -61.3% | 1.5% | 12.2%
Oc1oc(-c2ccccc2)nc1C=Nc1cccc2ccccc12 | . | -67.8% | 0.0% | 11.2µM*
CS(=O)(=O)N1CCN(Cc2cc3nc(-c4cccc5[nH]ncc45)nc(N4CCOCC4)c3s2)CC1 | . | -69.9%[92.2 µM] | . | .
O=C(Nc1nccs1)c1ccc(-c2ccc([N+](=O)[O-])cc2)o1 | -4.4% | 3.16µM* | -0.1% | -2.2%
C=CCSc1n[nH]c(-c2ccc(OCCC)cc2)n1 | 1.1% | 3.55µM* | -0.9% | 17.1%
O=C(Nc1cccc(NC(=O)c2ccc(-c3ccc(Br)cc3)o2)c1)c1ccccc1 | 3.5% | -33.2% | -0.1% | -3.7%
O=C(Nc1ccccc1Cl)c1ccc2nccnc2c1 | -0.5% | 5.01µM* | -0.1% | 1.5%
Cc1ccc(OCc2ccc(C(=O)NCC3CCCO3)cc2)cc1 (stereo not drawn) | 1.5% | 23.0% | 0.3% | -1.9%
COc1cc(N=Nc2ccc3ccccc3c2)ccc1O | -4.4% | 5.01µM* | 0.5% | -28.0%
Cc1ccc(S(=O)(=O)CC(=O)Nc2ccc3nc(C)sc3c2)cc1 | -15.3% | -0.1% | 0.2% | -14.8%
C/C(=N/NC(=O)c1ccco1)c1ccc(NC(=O)c2ccc(F)cc2)cc1 | . | 7.08µM* | -0.7% | .
N=C(N)c1ccc(OCCCCCOc2ccc(C(=N)N)cc2)cc1 | -5.7% | . | -0.4% | 28.7%
Cc1ccc2nc(-c3cccnc3)oc2c1 | -7.5% | 3.16µM*! | 0.3% | 2.2%
COc1cccc(CCNC(=O)c2cc(COc3cccc(OC)c3)on2)c1 | . | 67.8% | . | .
Cc1nnc(SCC(=O)N2CCC(c3noc4ccc(F)cc34)CC2)s1 | 0.1% | -1.5% | -0.1% | 4.5%
SMILES | ERG-DNA inh | BRCA1 expr act | B2AR arrestin | Mito fusion act
CCOC(=O)Cc1ccc2sc(-c3ccccc3)nc2c1 | -7.7% | 4.47µM* | 0.3% | -1.1%
Cc1c(O)c2c(=O)n(-c3ccccc3)c(-c3ccccc3)cc2oc1=O | -4.3% | -27.5% | -0.2% | 10µM*
COc1cc(OC)c(NC(=O)Nc2nnc(N(C)C3CCCCC3)s2)cc1Cl | 1.5% | . | . | .
Cc1cccnc1NC(=S)NC(=O)c1oc2ccccc2c1C | 2.8% | 2.82µM* | 0.0% | 0.8%
CCOc1ccccc1NC(=O)C(=O)Nc1ccc2nc3n(c(=O)c2c1)CCCCC3 | 9.9% | . | . | .
CNC(=O)c1ccc(-c2nc(-c3ccccc3)cs2)cc1 | 5.7% | 2.51µM* | -0.5% | -1.2%
COc1ccc(-c2nc3sc(CCNC(=O)Cc4ccccc4)c(C)n3n2)cc1 | -2.1% | . | . | .
COC(=O)c1ccccc1NC(=O)c1nc(-c2ccc(C)cc2)n2c1CCCCC2 | 1.1% | 6.4% | . | .
Cc1c2cnn(CC(=O)Nc3cccc(C(F)(F)F)c3)c(=O)c2c(C)n1Cc1ccccc1Cl | -0.8% | . | . | .
Cc1oc2cc3c(C(=O)N4CCCCC4)c(C)oc3cc2c1C(=O)N1CCCCC1 | . | 3.16µM* | -0.3% | -1.6%
COc1ccc(COc2ccc3c(C)cc(=O)oc3c2)cc1 | 0.1% | 2.51µM* | -1.3% | 0.6%
Cc1ccc(OCC(=O)Nc2ccc(S(=O)(=O)Nc3cc(C)nc(C)n3)cc2)c(Br)c1 | -2.7% | . | . | .
COc1cc(OC)c(OC)cc1/C=C/c1nc2cc3ccccc3cc2c(=O)n1-c1ccc(F)cc1F | 3.4% | . | . | .
Cc1nc(Nc2ccccc2C(F)(F)F)sc1C(=O)N(C)C | 6.9% | 10µM* | -0.4% | 1.5%
O=C(O)c1ccc(N=Nc2c(O)[nH]c3ccc(Br)cc23)cc1 | -4.1% | 5.62µM* | -0.8% | 13.9%
CCOc1ccc(CCNC(=O)Cn2c(=O)c3cccn3c3ccc(F)cc32)cc1OCC | -5.7% | . | . | .
Cc1ccc2oc(=O)c3cnn(CC(=O)N4CCN(c5cc(Cl)ccc5C)CC4)c3c2c1 | 2.8% | . | . | .
COc1ccc(OCc2cc(C(=O)N3CCSCC3)no2)c(Cl)c1 | 2.1% | 11.2µM* | -0.9% | -7.4%
Cc1ccccc1CNC(=O)Cc1ccccc1[N+](=O)[O-] | . | 14.1µM* | -1.3% | -3.1%
CCOC(=O)c1n[nH]n2c1nc(=S)c1ccccc12 | 3.7% | -1.9% | 0.1% | 14.1µM*
O=C(NNC(=S)Nc1ccccc1Cl)c1ccccc1Cl | -4.7% | 10µM* | 0.0% | 1.8%
Fc1cccc(/C=N/Nc2nc3ccccc3[nH]2)c1 | 13.6% | 4.47µM* | 0.0% | -2.2%
Cc1cccc(-c2nc3scc(CCNS(=O)(=O)c4ccc(Oc5ccccc5)cc4)n3n2)c1 | 1.5% | . | . | .
C/C(=N\NC(=O)c1ccc(O)cc1)c1ccc(NC(=O)Cc2ccccc2)cc1 | 1.1% | 8.91µM* | 0.2% | -1.6%
O=C(Nc1nccs1)c1ccc(Br)cc1 | 1.6% | 72.1% | -0.2% | -6.7%
SMILES | ERG-DNA inh | BRCA1 expr act | B2AR arrestin | Mito fusion act
O=C(c1cc(-c2cccc(Cl)c2)on1)N1CCCCCC1 | -4.6% | 12.6µM* | -1.1% | 17.1%
Cc1nnc(NC(=O)c2ccc3c(c2)OCO3)s1 | 3.6% | 5.62µM* | 0.2% | 7.0%
O=c1oc2ccccc2cc1-c1nc(-c2ccccc2)no1 | -2.1% | 12.6µM* | 0.2% | -1.2%
COc1ccc(C(=O)NC2CCCc3c2cnn3-c2cc(F)cc(F)c2)c(OC)c1OC (stereo not drawn) | 3.2% | -40.6% | 0.0% | 11.2µM*
CCc1cccc(NC(=O)c2oc3ccc4c(c3c2C)C(=O)CC(C)(C)O4)c1 | -2.0% | . | . | .
O=C(c1cc2cc3ccc(Cl)cc3nc2o1)N1CCCCCC1 | 8.4% | 2.24µM* | 0.6% | 4.5%
CN(C)CCCN(C(=O)c1ccco1)c1nc(-c2ccc(Cl)cc2)cs1 | 0.7% | 34.6% | -0.9% | 2.0%
COc1cc(SC)ccc1C(=O)NC1CCCCC1 | 1.9% | ? | -0.2% | 31.6µM*
NC(=O)N/N=C/c1ccccc1OC(=O)c1cc2ccccc2oc1=O | -3.7% | -4.4% | 0.3% | -2.5%
